Assay results reported in PubChem BioAssay (NCATS).
Several values for one entry are separate records, joined by “and”; a condition that tells them apart may be missing. Equal entries are not always repeated. Inconclusive results are not listed. Entries that show only a call come without a potency. Activity calls are given as the source filed them. Calls come from the whole dose curve; as a rule, active = well fitted curve in the direction sought with a large enough effect; inconclusive = small, poorly fitted or top-dose-only effect, or another doubt; inactive = no such curve, though single readings can be large; an effect the other way counts as inactive or inconclusive.

Assays:
[1] = qHTS of pediatric cancer cell lines to identify multiple opportunities for drug repurposing: Primary screen for BT-37 cells (AID 1347094); note: potency is the fitted concentration of half-maximal effect
Procedure, shortened: (§1)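 Phenotypic viability qHTS, 48 h compound exposure, CellTiter-Glo luminescence read-out; multi-concentration dosing so that potency and efficacy derive directly from the primary screen's curves.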

[2] = qHTS of pediatric cancer cell lines to identify multiple opportunities for drug repurposing: Primary screen for NB-EBc1 cells (AID 1347095); note: potency is the fitted concentration of half-maximal effect
Procedure, shortened: as §1

[3] = qHTS of pediatric cancer cell lines to identify multiple opportunities for drug repurposing: Primary screen for U-2 OS cells (AID 1347096); note: nearly all actives have a fitted effect of over 50% in size
Procedure, shortened: (§2)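 Viability after 48 h compound treatment at 37C, 500-1,000 cells/well, read as ATP luminescence with CellTiter-Glo. Primary screens used 11-point (MIPE, 0.78 nM-46 µM) or 8-point (NPC, 0.59 nM-46 µM) final concentrations; follow-up screens used 11-point dilutions.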

[4] = qHTS of pediatric cancer cell lines to identify multiple opportunities for drug repurposing: Primary screen for Saos-2 cells (AID 1347097); note: nearly all actives have a fitted effect of over 40% in size; note: potency is the fitted concentration of half-maximal effect
Procedure, shortened: as §1

[5] = qHTS of pediatric cancer cell lines to identify multiple opportunities for drug repurposing: Primary screen for SK-N-SH cells (AID 1347098);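 note: DMSO served as neutral control and bortezomib at 2.3 µM as positive control; nearly all actives have a fitted effect of over 65% in size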
Procedure, shortened: (§3)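 Cells (500-1,000/well) rested 5 h, then received compounds for 48 h; metabolically active cells were measured by CellTiter-Glo luminescence. Final concentrations spanned up to 46 µM (MIPE, 11-point) or 0.59 nM-46 µM (NPC, 8-point) in primary screens, 11-point in follow-ups.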

[6] = qHTS of pediatric cancer cell lines to identify multiple opportunities for drug repurposing: Primary screen for NB1643 cells (AID 1347099); note: nearly all actives have a fitted effect of over 50% in size; note: potency is the fitted concentration of half-maximal effect
Procedure, shortened: as §1

[7] = qHTS of pediatric cancer cell lines to identify multiple opportunities for drug repurposing: Primary screen for LAN-5 cells (AID 1347100); note: potency is the fitted concentration of half-maximal effect
Procedure, shortened: as §2

[8] = qHTS of pediatric cancer cell lines to identify multiple opportunities for drug repurposing: Primary screen for BT-12 cells (AID 1347101); note: nearly all actives have a fitted effect of over 25% in size; note: potency is the fitted concentration of half-maximal effect
Procedure, shortened: as §3

[9] = qHTS of pediatric cancer cell lines to identify multiple opportunities for drug repurposing: Primary screen for Rh18 cells (AID 1347102); note: nearly all actives have a fitted effect of over 65% in size; note: potency is the fitted concentration of half-maximal effect
Procedure, shortened: as §2

[10] = qHTS of pediatric cancer cell lines to identify multiple opportunities for drug repurposing: Primary screen for RD cells (AID 1347104); note: nearly all actives have a fitted effect of over 55% in size
Procedure, shortened: as §1

[11] = qHTS of pediatric cancer cell lines to identify multiple opportunities for drug repurposing: Primary screen for MG 63 (6-TG R) cells (AID 1347105); note: nearly all actives have a fitted effect of over 50% in size; note: potency is the fitted concentration of half-maximal effect
Procedure, shortened: as §1

[12] = qHTS of pediatric cancer cell lines to identify multiple opportunities for drug repurposing: Primary screen for control Hh wild type fibroblast cells (AID 1347106);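 note: series mostly up to about 46 µM; a drop in luminescence marks cytotoxicity and a rise apparent proliferation; nearly all actives have a fitted effect of over 55% in size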
Procedure, shortened: as §2

[13] = qHTS of pediatric cancer cell lines to identify multiple opportunities for drug repurposing: Primary screen for Rh30 cells (AID 1347107); note: series mostly up to about 46 µM; nearly all actives have a fitted effect of over 75% in size
Procedure, shortened: as §2

[14] = qHTS of pediatric cancer cell lines to identify multiple opportunities for drug repurposing: Primary screen for Rh41 cells (AID 1347108);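 note: series mostly up to about 46 µM; luminescence drop marks cytotoxic hits; nearly all actives have a fitted effect of over 70% in size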
Procedure, shortened: as §1

[15] = qHTS of pediatric cancer cell lines to identify multiple opportunities for drug repurposing: Primary screen for OHS-50 cells (AID 1347103); note: nearly all actives have a fitted effect of over 40% in size; note: potency is the fitted concentration of half-maximal effect
Procedure, shortened: as §3

[16] = qHTS of pediatric cancer cell lines to identify multiple opportunities for drug repurposing: Confirmatory screen for NB1643 cells (AID 1347109); note: potency is the fitted concentration of half-maximal effect; nearly all actives have a fitted effect of over 45% in size
Procedure, shortened: as §2

[17] = qHTS of pediatric cancer cell lines to identify multiple opportunities for drug repurposing: Confirmatory screen for A673 cells (AID 1347110); note: potency is the fitted concentration of half-maximal effect; nearly all actives have a fitted effect of over 65% in size
Procedure, shortened: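 Forty-eight-hour viability assay. Follow-up compounds ran at 11-point dilutions; positive control bortezomib at 2.3 uM final, neutral control DMSO.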

[18] = qHTS of pediatric cancer cell lines to identify multiple opportunities for drug repurposing: Confirmatory screen for SK-N-MC cells (AID 1347111);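 note: potency is the fitted concentration of half-maximal effect; cells exposed to compound for 48 h before the readout; nearly all actives have a fitted effect of over 70% in size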
Procedure, shortened: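 SK-N-MC cells at 500-1,000 cells/well in growth media were pre-incubated 5 h, then exposed to compounds at 11-point dilutions for 48 h at 37 degrees C, 5% CO2. Viability was read as CellTiter-Glo luminescence.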

[19] = qHTS of pediatric cancer cell lines to identify multiple opportunities for drug repurposing: Confirmatory screen for LAN-5 cells (AID 1347113); note: potency is the fitted concentration of half-maximal effect; nearly all actives have a fitted effect of over 65% in size
Procedure, shortened: as §2

In the case of CC1OC(C)OC(C)O1 (stereo not drawn), the Potency [1] is reported as “inactive”, the Potency [2] is reported as “inactive” and the Potency [3] is reported as “inactive”. For the same compound, the Potency [4] was “inactive”, the Potency [5] was “inactive” and the Potency [6] was “inactive”. The Potency [7] was “inactive”, the Potency [8] was “inactive” and the Potency [9] was “inactive”. The Potency [10] was “inactive”, the Potency [11] was “inactive” and the Potency [12] was “inactive”. The Potency [13] was “inactive” and the Potency [14] was “inactive”.
For CN(C)CCc1ccc(O)cc1, the Potency [1] was “inactive”, the Potency [2] was “inactive” and the Potency [3] was “inactive”. The Potency [4] was “inactive”, the Potency [5] was “inactive” and the Potency [6] was “inactive”. For the same compound, the Potency [7] was “inactive”, the Potency [8] was “inactive” and the Potency [9] was “inactive”. For the same compound, the Potency [15] was “inactive”, the Potency [10] was “inactive” and the Potency [11] was “inactive”. For the same compound, the Potency [12] was “inactive”, the Potency [13] was “inactive” and the Potency [14] was “inactive”.
In the case of COc1ccccc1N1CCNCC1, the Potency [1] is reported as “inactive”, the Potency [2] is reported as “inactive” and the Potency [3] is reported as “inactive”. The Potency [4] was “inactive”, the Potency [5] was “inactive” and the Potency [6] was “inactive”. The Potency [7] was “inactive”, the Potency [8] was “inactive” and the Potency [15] was “inactive”. For the same compound, the Potency [10] was “inactive”, the Potency [11] was “inactive” and the Potency [12] was “inactive”. The Potency [13] was “inactive” and the Potency [14] was “inactive”.
With FC(F)(F)c1cccc(C2=CCN(CCc3ccc4ccccc4c3)CC2)c1 the Potency [1] was “inactive”, the Potency [2] was “inactive” and the Potency [3] was “inactive”. For the same compound, the Potency [4] was “inactive”, the Potency [6] was “inactive” and the Potency [7] was “inactive”. For the same compound, the Potency [8] was “inactive”, the Potency [9] was “inactive” and the Potency [10] was “inactive”. For the same compound, the Potency [11] was “inactive”, the Potency [12] was “inactive” and the Potency [13] was “inactive”. The Potency [14] was “inactive”.
In the case of N[C@@H](Cc1ccc(N(CCCl)CCCl)cc1)C(=O)O, the Potency [1] is reported as 15.5 µM (active) and 15.3 µM (active), the Potency [2] is reported as 3.76 µM (active) and 235 nM (active) and the Potency [3] is reported as “inactive”. The Potency [4] was 26.6 µM (active) and 16.6 µM (active), the Potency [6] was 9.44 µM (active) and 16.6 µM (active) and the Potency [7] was 5.96 µM (active) and 3.72 µM (active). For the same compound, the Potency [9] was 21.1 µM (active), the Potency [15] was 9.78 µM (active) and 3.85 µM (active) and the Potency [10] was “inactive”. For the same compound, the Potency [11] was 16.8 µM (active) and 18.7 µM (active), the Potency [12] was “inactive” and the Potency [13] was “inactive”. The Potency [16] was 6.57 µM (active), the Potency [17] was 16.5 µM (active) and the Potency [18] was 2.61 µM (active). For the same compound, the Potency [19] was 5.22 µM (active).
In the case of CC(=O)[C@H]1CC[C@H]2[C@@H]3CC[C@H]4C[C@H](O)CC[C@]4(C)[C@H]3C(=O)C[C@]12C, the Potency [1] is reported as “inactive”, the Potency [2] is reported as “inactive” and the Potency [3] is reported as “inactive”. The Potency [4] was “inactive”, the Potency [6] was “inactive” and the Potency [7] was “inactive”. For the same compound, the Potency [8] was “inactive”, the Potency [9] was “inactive” and the Potency [10] was “inactive”. For the same compound, the Potency [11] was “inactive”, the Potency [12] was “inactive” and the Potency [13] was “inactive”. The Potency [14] was “inactive”.
In the case of O=[N+]([O-])c1cc([As](=O)(O)O)ccc1O, the Potency [1] is reported as “inactive”, the Potency [2] is reported as “inactive” and the Potency [3] is reported as “inactive”. For the same compound, the Potency [4] was “inactive”, the Potency [6] was “inactive” and the Potency [7] was “inactive”. The Potency [8] was “inactive”, the Potency [15] was “inactive” and the Potency [10] was “inactive”. The Potency [11] was “inactive”, the Potency [12] was “inactive” and the Potency [13] was “inactive”. For the same compound, the Potency [14] was “inactive”.
In the case of COc1ccc2c(c1OC)CN1CCc3cc4c(cc3C1C2)OCO4 (stereo not drawn), the Potency [1] is reported as 17.2 µM (active), the Potency [2] is reported as “inactive” and the Potency [3] is reported as “inactive”. The Potency [4] was “inactive”, the Potency [6] was “inactive” and the Potency [8] was 15.5 µM (active). For the same compound, the Potency [9] was “inactive”, the Potency [15] was 17.4 µM (active) and the Potency [10] was “inactive”. The Potency [11] was “inactive”, the Potency [12] was “inactive” and the Potency [13] was “inactive”. For the same compound, the Potency [14] was “inactive”.
With c1ccc2c(c1)Nc1ccccc1S2 the Potency [1] was “inactive”, the Potency [2] was “inactive” and the Potency [3] was “inactive”. The Potency [4] was 48.6 µM (active), the Potency [6] was “inactive” and the Potency [7] was “inactive”. For the same compound, the Potency [8] was “inactive”, the Potency [9] was “inactive” and the Potency [10] was “inactive”. The Potency [11] was “inactive”, the Potency [12] was “inactive” and the Potency [13] was “inactive”. For the same compound, the Potency [14] was “inactive”.
With CC(=O)Nc1cc([As](=O)(O)O)ccc1O the Potency [1] was “inactive”, the Potency [2] was “inactive” and the Potency [3] was “inactive”. For the same compound, the Potency [4] was “inactive”, the Potency [5] was “inactive” and the Potency [6] was “inactive”. The Potency [7] was “inactive”, the Potency [8] was “inactive” and the Potency [9] was “inactive”. The Potency [15] was “inactive”, the Potency [10] was “inactive” and the Potency [11] was “inactive”. The Potency [12] was “inactive”, the Potency [13] was “inactive” and the Potency [14] was “inactive”.
For CN1C(=S)CN=C(c2ccccc2)c2cc(Cl)ccc21, the Potency [1] was “inactive”, the Potency [2] was “inactive” and the Potency [3] was “inactive”. For the same compound, the Potency [4] was “inactive”, the Potency [5] was “inactive” and the Potency [6] was “inactive”. The Potency [7] was “inactive”, the Potency [8] was “inactive” and the Potency [9] was “inactive”. The Potency [15] was “inactive”, the Potency [10] was “inactive” and the Potency [12] was “inactive”. The Potency [13] was “inactive” and the Potency [14] was “inactive”.
With CC(C)NCC(O)c1ccccc1Cl (stereo not drawn) the Potency [1] was “inactive”, the Potency [2] was “inactive” and the Potency [3] was “inactive”. The Potency [4] was “inactive”, the Potency [5] was “inactive” and the Potency [6] was “inactive”. The Potency [7] was “inactive”, the Potency [8] was “inactive” and the Potency [9] was “inactive”. The Potency [15] was “inactive”, the Potency [10] was “inactive” and the Potency [11] was “inactive”. For the same compound, the Potency [12] was “inactive”, the Potency [13] was “inactive” and the Potency [14] was “inactive”.
In the case of CC(C)=CC1C(C(=O)OCc2cccc(Oc3ccccc3)c2)C1(C)C (stereo not drawn), the Potency [1] is reported as “inactive”, the Potency [2] is reported as “inactive” and the Potency [3] is reported as “inactive”. For the same compound, the Potency [4] was “inactive”, the Potency [6] was “inactive” and the Potency [7] was “inactive”. The Potency [8] was “inactive”, the Potency [10] was “inactive” and the Potency [11] was “inactive”. The Potency [12] was “inactive”, the Potency [13] was “inactive” and the Potency [14] was “inactive”.
With Cc1ccc(-c2nc3ccc(C)cn3c2CC(=O)N(C)C)cc1 the Potency [1] was “inactive”, the Potency [2] was “inactive” and the Potency [3] was “inactive”. For the same compound, the Potency [4] was “inactive”, the Potency [5] was “inactive” and the Potency [6] was “inactive”. The Potency [7] was “inactive”, the Potency [8] was “inactive” and the Potency [9] was “inactive”. For the same compound, the Potency [15] was “inactive”, the Potency [10] was “inactive” and the Potency [11] was “inactive”. For the same compound, the Potency [12] was “inactive”, the Potency [13] was “inactive” and the Potency [14] was “inactive”.
In the case of CCN(CC)CCOC(=O)C(O)(c1ccccc1)c1ccccc1, the Potency [1] is reported as “inactive”, the Potency [2] is reported as “inactive” and the Potency [3] is reported as “inactive”. The Potency [4] was “inactive”, the Potency [5] was “inactive” and the Potency [6] was “inactive”. The Potency [7] was “inactive”, the Potency [8] was “inactive” and the Potency [9] was “inactive”. For the same compound, the Potency [15] was “inactive”, the Potency [10] was “inactive” and the Potency [11] was “inactive”. The Potency [12] was “inactive”, the Potency [13] was “inactive” and the Potency [14] was “inactive”.
In the case of O=C(NC(O)C(Cl)(Cl)Cl)NC(O)C(Cl)(Cl)Cl (stereo not drawn), the Potency [1] is reported as “inactive”, the Potency [2] is reported as “inactive” and the Potency [3] is reported as “inactive”. For the same compound, the Potency [4] was “inactive”, the Potency [6] was “inactive” and the Potency [7] was “inactive”. For the same compound, the Potency [8] was “inactive”, the Potency [15] was “inactive” and the Potency [10] was “inactive”. For the same compound, the Potency [11] was “inactive”, the Potency [12] was “inactive” and the Potency [13] was “inactive”. For the same compound, the Potency [14] was “inactive”.
